# Where “and” joins values, the source holds several entries; their conditions need not be identical. Equal entries are not always repeated. Inconclusive results are not listed. Where a structure was tested more than once in an assay, its records may differ in their call. Calls of active or inactive are those of the source. How the source made its calls, unless noted: active means hit-call score of the fitted dose curve at least 0.9, where 1 is the maximum; inconclusive means response in the unintended direction; inactive means score below 0.9.
# Tests used:
# [1] = CCTE_Shafer_MEA_acute_cross_correlation_HWHM: CCTE's Neural Acute Assay for Cross Correlation at Half Width at Half Maximum, Shafer Lab (AID 2284026; active means hit-call score of the fitted dose curve at least 0.9, where 1 is the maximum; inactive means score below 0.9;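 further: percent change per well from pre-dose baseline in spike cross-correlogram half width; hits are a decrease in cross-correlogram half width relative to DMSO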;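 on outcome: spontaneous network firing of rat primary cortical neurons on multiwell microelectrode arrays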)
# How it was run: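 Read-out: half width at half maximum of action-potential cross-correlogram, percent change versus pre-treatment baseline, fitted in loss direction against DMSO. Rat cortical cultures, DIV 13 or 15, dosed 0.03-40 uM, 40-min recordings at 37 C.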
# [2] = CCTE_Shafer_MEA_acute_synchrony_index: CCTE's Neural Acute Assay for Synchrony, Shafer Lab (AID 2284027; active means hit-call score of the fitted dose curve at least 0.9, where 1 is the maximum; inactive means score below 0.9;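 further: network synchrony index of spontaneous spiking in primary rat cortical neurons on MEAs; fitted for loss of signal so actives lower synchrony relative to DMSO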)
# How it was run: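 Primary rat cortical neurons on 16-electrode MEA wells were recorded 40 min at baseline (DIV 13 or 15) and 40 min after compound (0.03-40 uM) at 37 C. Synchrony index (0-1) expressed as percent change from baseline, versus DMSO.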
# [3] = target: Estrogen receptor (Homo sapiens) (UniProt P03372); assay: CCTE_Deisenroth_AIME_384WELL_LUC_Active: CCTE's 384-well Estrogen Receptor Transactivation Assay with AIME metabolic competence (ERTA luciferase; metabolism positive), Deisenroth Lab (AID 2284030)
# Estrogen receptor (Homo sapiens), sequence (P03372 whole entry, looked up): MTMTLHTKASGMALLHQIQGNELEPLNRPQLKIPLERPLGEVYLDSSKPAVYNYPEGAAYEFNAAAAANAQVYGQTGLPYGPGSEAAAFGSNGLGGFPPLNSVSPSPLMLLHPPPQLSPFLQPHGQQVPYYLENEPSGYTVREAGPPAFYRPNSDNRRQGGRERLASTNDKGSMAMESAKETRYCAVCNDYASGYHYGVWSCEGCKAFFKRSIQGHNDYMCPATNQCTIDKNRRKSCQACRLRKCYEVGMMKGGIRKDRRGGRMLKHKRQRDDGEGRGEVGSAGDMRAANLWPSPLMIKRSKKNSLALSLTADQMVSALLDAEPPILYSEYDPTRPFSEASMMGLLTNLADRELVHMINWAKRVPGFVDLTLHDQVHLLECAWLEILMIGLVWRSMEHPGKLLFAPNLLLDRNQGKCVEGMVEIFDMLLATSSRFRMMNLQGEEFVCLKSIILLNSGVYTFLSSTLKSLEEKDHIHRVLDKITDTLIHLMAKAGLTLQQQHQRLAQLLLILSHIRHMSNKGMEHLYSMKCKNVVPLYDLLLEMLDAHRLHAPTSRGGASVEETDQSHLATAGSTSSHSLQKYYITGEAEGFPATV
# How it was run: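 Readout: bioluminescent luciferase induction in VM7Luc4E2 cells 24 hour after receiving medium from a 2 h rat hepatic S9 (induced, alginate microsphere) metabolism step. Concentrations 0.002 - 200 uM; activity scaled to 17beta-estradiol positive control.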
# [4] = CCTE_Deisenroth_AIME_384WELL_CTox_Active: Cytotoxicity Assessment (CTOX) in CCTE's 384-well Estrogen Receptor Transactivation Assay with AIME metabolic competence (metabolism positive), Deisenroth Lab (AID 2284037);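 further: chemicals first conditioned 2 h by alginate-bound induced rat liver S9 before cells; activity means signal loss indicating cell death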
# How it was run: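 VM7Luc4E2 breast cells received medium pre-incubated 2 h with chemical over alginate microspheres holding induced male Sprague Dawley rat liver S9; viability read 24 h later by protease-substrate fluorescence. Loss of signal, bidirectional fit, 0.002–200 uM.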
# [5] = target: Estrogen receptor (Homo sapiens) (UniProt P03372); assay: CCTE_Deisenroth_AIME_384WELL_LUC_Inactive: CCTE's 384-well Estrogen Receptor Transactivation Assay without AIME metabolic competence (ERTA luciferase; metabolism negative), Deisenroth Lab (AID 2284038);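 further: hits raise estrogen receptor luciferase signal so potencies reflect agonists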
# How it was run: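 Chemicals (10-point series, 0.002 - 200 uM) were incubated 2 hours with alginate-water microsphere lids lacking S9, then the conditioned medium was transferred to VM7Luc4E2 breast cells for 24 hour. Luciferase induction was read by bioluminescence, fitted upward relative to 17beta-estradiol.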
# [6] = CCTE_Shafer_MEA_dev_per_burst_spike_percent: CCTE's Neural Network Formation Assay for Percent of Spikes in a Burst, Shafer Lab (AID 2284032; active means hit-call score of the fitted dose curve at least 0.9, where 1 is the maximum; inactive means score below 0.9;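 on AC50: fitted as a decrease in burst spike percentage below DMSO baseline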)
# How it was run: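 Rat primary cortical neurons on 16-electrode MEA wells, dosed from plating day 0 for 12 days with renewal on DIV 5 and 9; spikes-in-bursts percentage averaged over bursting electrodes, collapsed as AUC across days 5, 7, 9, 12; loss direction versus DMSO.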
# [7] = CCTE_Deisenroth_AIME_384WELL_CTox_Inactive: Cytotoxicity Assessment (CTOX) in CCTE's 384-well Estrogen Receptor Transactivation Assay without AIME metabolic competence (metabolism negative), Deisenroth Lab (AID 2284039);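 further: cell viability via live-cell protease substrate cleaved to fluorescent probe; cells exposed 24 h to medium preincubated 2 h with alginate-water beads without S9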
# How it was run: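 Fluorescent protease-substrate viability readout after 24 h exposure of VM7Luc4E2 cells to conditioned medium. Chemicals (0.002–200 uM) first sat 2 h over alginate-water beads, no S9. Data fitted bidirectionally, loss of signal meaning viability loss.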
structure (smiles),measurement,setting,value
Cc1ccc(N=CN(C)C=Nc2ccc(C)cc2C)c(C)c1,outcome,[1],inactive
same,outcome,[2],inactive
same,outcome,[3],inactive
same,outcome,[4],inactive
same,outcome,[5],inactive
CCOP(=O)(OCC)Oc1nc(Cl)c(Cl)cc1Cl,AC50,[1],34.8 µM (active)
same,AC50,[2],0.0262 µM (active)
same,outcome,[3],inactive
same,AC50,[6],1.39 µM (active) and 15 µM (active)
same,outcome,[6],inactive
same,outcome,[5],inactive
COP(=S)(OC)SCn1nnc2ccccc2c1=O,outcome,[1],inactive
same,outcome,[2],inactive
same,outcome,[3],inactive
same,outcome,[6],inactive
same,outcome,[4],inactive
same,outcome,[5],inactive
same,AC50,[7],100 µM (active)
CCCCC(O)(Cn1cncn1)c1ccc(Cl)cc1Cl (centres undefined),outcome,[1],inactive
same,outcome,[2],inactive
same,AC50,[4],162 µM (active)
same,AC50,[7],100 µM (active)
COc1ccc(-c2ccccc2)cc1NNC(=O)OC(C)C,AC50,[4],79.5 µM (active)
same,outcome,[5],inactive
same,AC50,[7],77.9 µM (active)
CC1(C)CON(Cc2ccccc2Cl)C1=O,outcome,[3],inactive
same,AC50,[5],73.1 µM (active)
Nc1cnn(-c2ccccc2)c(=O)c1Cl,outcome,[3],inactive
same,outcome,[5],inactive
CCOP(=S)(OCC)Oc1nc(Cl)n(C(C)C)n1,outcome,[3],inactive
same,outcome,[4],inactive
same,outcome,[5],inactive
same,outcome,[7],inactive
COC(=O)NS(=O)(=O)c1ccc(N)cc1,outcome,[3],inactive
same,outcome,[5],inactive
CCOc1nc(C(Cl)(Cl)Cl)ns1,outcome,[3],inactive
same,outcome,[5],inactive
CCNC(=O)NC(=O)C(C#N)=NOC,outcome,[6],inactive
CN=C=S,outcome,[3],inactive
same,outcome,[4],inactive
same,outcome,[5],inactive
same,outcome,[7],inactive
COP(=O)(OC)O/C(C)=C/C(=O)N(C)C,outcome,[6],inactive
CCCCC(C#N)(Cn1cncn1)c1ccc(Cl)cc1 (centres undefined),outcome,[4],inactive
N#Cc1c(Cl)cccc1Cl,outcome,[3],inactive
same,outcome,[4],inactive
same,outcome,[5],inactive
same,outcome,[7],inactive
CCCCOCN(C(=O)CCl)c1c(CC)cccc1CC,outcome,[4],inactive
CC(C)(C)C(=O)C(Oc1ccc(Cl)cc1)n1cncn1 (centres undefined),AC50,[6],41.3 µM (active)
COCC(C)N(C(=O)CCl)c1c(C)csc1C (centres undefined),outcome,[3],inactive
same,outcome,[4],inactive
same,outcome,[5],inactive
same,outcome,[7],inactive
COC(=O)NC(=S)Nc1ccccc1NC(=S)NC(=O)OC,outcome,[3],inactive
same,outcome,[4],inactive
same,outcome,[5],inactive
same,outcome,[7],inactive
CC(C)Oc1cccc(NC(=O)c2ccccc2C(F)(F)F)c1,outcome,[4],inactive
same,outcome,[7],inactive
Cc1cc(C)nc(Nc2ccccc2)n1,AC50,[3],93.3 µM (active)
same,outcome,[5],inactive
COc1cc(OC)nc(NC(=O)NS(=O)(=O)c2ncccc2OCC(F)(F)F)n1,outcome,[3],inactive
same,outcome,[4],inactive
same,outcome,[5],inactive
same,outcome,[7],inactive
COP(=S)(OC)Oc1ccc([N+](=O)[O-])c(C)c1,outcome,[3],inactive
same,outcome,[6],inactive
same,outcome,[4],inactive
same,outcome,[5],inactive
same,outcome,[7],inactive
CS(=O)(=O)c1ccc(C(=O)C2C(=O)CCCC2=O)c([N+](=O)[O-])c1,outcome,[6],inactive
CCC(C)n1c(=O)[nH]c(C)c(Br)c1=O (centres undefined),outcome,[3],inactive
same,outcome,[4],inactive
same,outcome,[5],inactive
Nc1c(Cl)c(Cl)nc(C(=O)O)c1Cl,AC50,[3],41.7 µM (active)
same,outcome,[4],inactive
same,AC50,[5],14.3 µM (active)
same,outcome,[7],inactive
CNC(=O)N(C)c1nnc(C(C)(C)C)s1,outcome,[3],inactive
same,outcome,[5],inactive
O=c1n(Cl)c(=O)n(Cl)c(=O)n1Cl,outcome,[3],inactive
same,outcome,[5],inactive
same,outcome,[7],inactive
COCc1cnc(C2=NC(C)(C(C)C)C(=O)N2)c(C(=O)O)c1 (centres undefined),outcome,[3],inactive
same,outcome,[4],inactive
same,outcome,[5],inactive
same,outcome,[7],inactive
CCSC(=O)N1CCCCCC1,outcome,[3],inactive
same,outcome,[6],inactive
same,outcome,[4],inactive
same,outcome,[5],inactive
same,outcome,[7],inactive
CCN(CC)c1nc(C)cc(OP(=S)(OC)OC)n1,AC50,[6],30.9 µM (active)
Clc1cccc(C(Cl)(Cl)Cl)n1,outcome,[3],inactive
same,outcome,[5],inactive
CS(=O)(=O)c1cc(C(F)(F)F)ccc1C(=O)c1cnoc1C1CC1,outcome,[3],inactive
same,outcome,[6],inactive
same,outcome,[4],inactive
same,outcome,[5],inactive
same,outcome,[7],inactive
O=C1C2CC=CCC2C(=O)N1SC(Cl)(Cl)Cl (centres undefined),AC50,[6],16.7 µM (active) and 15.7 µM (active)
CC(C)Nc1nc(Cl)nc(NC(C)C)n1,outcome,[3],inactive
same,outcome,[5],inactive

# From PubChem BioAssay (EPA / NIEHS)
